# An excerpt weighted towards active compounds, which were near 21% of everything screened.
# Pf growth 48h: inhibits P. falciparum growth in the first generation, 48 h; P. falciparum luciferase growth in erythrocytes, 48 h; Potency, µM (series often up to 28.7 µM), for the others: at the highest dose activity change, negative = inhibition, most hits filed as inhibitors; 5.9% of 310,000 active; further: potency means the concentration at half of the fitted maximal effect; on the % scale 0 is the no-effect control and ±100 the full control effect
#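 Luciferase-expressing parasites in RBCs, 2% Hct / 0.1% parasitemia final; RPMI 1640 + 0.5% Albumax; 37 C, 5% CO2, one generation; luminescence read-out, lower signal = inhibition.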
# Sm TGR inh: S. mansoni TGR enzyme inhibition; purified TGR, DTNB reduction, TNB absorbance 405 nm; Potency, µM (doses to about 114 µM), without a hit: top-dose activity change, negative = inhibition, usual class: inhibitors; 3% of 360,000 active; AID 485364; further: potency means the concentration at half of the fitted maximal effect; on the % scale 0 is the no-effect control and ±100 the full control effect; nearly all actives have a fitted effect of over 60% in size
#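 TGR 20 nM + NADPH 100 uM (dispensed conc.), cpd preinc 15 min RT; start with NADPH (500 uM addition) then DTNB (15 mM addition). Kinetic TNB absorbance, 405 nm filter. Four-parameter Hill fit across titration.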
# Pf growth 96h: P. falciparum growth inhibition at 96 hour, primary screen for plastid delayed-death inhibitors. P. falciparum luciferase reporter growth, 96 h. Potency, µM (top dose mostly 28.7 µM), inactives show at the highest dose activity change, negative = inhibition, most hits filed as inhibitors. 6.9% of 320,000 active; further: potency means the concentration at half of the fitted maximal effect; on the % scale 0 is the no-effect control and ±100 the full control effect
#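 Infected RBCs, 2% Hct / 0.05% parasitemia final; luciferase-reporter P. falciparum; cpd 96 h, 37 C, 5% CO2; luciferase detection reagent; luminescence.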
# Cycloheximide cs: affects cycloheximide protein synthesis inhibition readout, counter-screen. cell reporter, cycloheximide protein synthesis inhibition counterscreen. max response, %. 12% of 300,000 active. AID 2314; in the data active means max response mostly above about 13%, no sharp cut-off; inactive means mostly below about 14%; further: read at 38.3 µM for the half of the compounds with a filed dose; 0% is about no effect
# NS1 inh: blocks influenza NS1 protein function. Potency, µM (doses to about 46.1 µM), inactives show at the highest dose activity, positive = more growth. 0.4% of 270,000 active; calls by dose curve; further: potency means the concentration at half of the fitted maximal effect; actives are rising curves; nearly all actives have a fitted effect of over 50% in size
#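 In this qHTS, NS1 from influenza A is expressed in budding yeast, where it slows growth. Cells are switched from glucose to 2% galactose medium (pH 6.0, -URA), treated with compound, and growth recovery is read at OD600.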
# Shiga inhibitor: blocks Shiga toxin action in Vero cells; AID 2315; 9.2% of 290,000 active; inhibition, % at 38.7 µM; Vero cells, Shiga toxin protein synthesis inhibition reporter; in the data active means inhibition mostly above about 28%, no sharp cut-off; inactive means mostly below about 43%; further: 0% is about no effect
# * marks the source's active call; other numbers are inactive results; ? = inconclusive; . = not tested or not shown; [ ] = dose if it differs, or a comment. Unless noted, the call rests on the fitted dose curve; in most records, active means well fitted curve in the direction sought with a large enough effect; inconclusive means small, poorly fitted or top-dose-only effect, or another doubt; inactive means no such curve, though single readings can be large; an effect the other way counts as inactive or inconclusive.
SMILES,Pf growth 48h,Sm TGR inh,Pf growth 96h,Cycloheximide cs,NS1 inh,Shiga inhibitor
COc1cc(C(=O)NC2Cc3ccccc3C2)ccc1OC1CCN(C(C)=O)CC1,?,-0.6%,?,8.3,-16.0%,-2.6
CC(C)Cc1ccc(/C=C/C(=O)NC2CC2)cc1,?,-1.5%,2.08µM*,71.4*,-32.2%,112.4*
CCN(CC)c1ccc(/C=N/NC(=O)c2ccco2)cc1,10.9%,-18.8%,?,49.2*,-24.6%,52.5*
Cc1ccc(-c2ccc(CCC(=O)O)n2-c2cccc(C)c2C)cc1,.,22.4µM*,.,.,.,.
CCOC(=O)c1c(N)sc(C(O)(C(F)(F)F)C(F)(F)F)c1-c1ccc(OC)cc1OC,11.7µM*,0.0%,?,-3.8,-69.8%,-12.9
COc1ccc(/C=C/c2nc(S(=O)(=O)c3ccccc3)c(N(C)C)o2)cc1,?,?,?,9.6,-9.8%,5.7
CCCCCCn1c(N2CCN(c3ccccc3)CC2)nc2c1c(=O)[nH]c(=O)n2C,8.28µM*,6.9%,14.7µM*,4.9,-52.6%,5.5
CSCC[C@H](NC(=O)c1cc([N+](=O)[O-])ccc1Cl)c1nc2ccccc2[nH]1,11.7µM*,-25.1%,14.7µM*,1.7,1.5%,13.2
Cc1cn2c(=O)c(S(=O)(=O)Nc3ccc(N4CCOCC4)cc3)c(C)nc2s1,.,4.7%,.,.,.,.
CCCOc1ccc(C(=O)N(Cc2cccs2)C2CCS(=O)(=O)C2)cc1 (configuration not stated),-12.2%,-4.8%,74.6%,6.5,-7.4%,6.1
N#Cc1ccccc1NC(=O)Nc1cccs1,?,-24.5%,17.5%,-3.3,2.8%,-22.4
Cc1ccc(-n2nc3c(N4CCC(C(=O)NC(C)C)CC4)nnc(C)c3c2C)cc1,.,4.1%,.,.,.,.
Cc1ccccc1N1CCN(C2CCCN(C(=O)c3snnc3C)C2)CC1 (configuration not stated),-9.4%,-35.8%,-3.6%,-2.0,0.9%,-0.6
Cc1nn(-c2ccccc2)c(Cl)c1/C=N/NC(=O)C1COc2ccccc2O1 (configuration not stated),9.6%,-17.2%,38.8%,0.5,1.6%,-6.8
CCc1nnc(NC(=O)C(=O)c2cc(C)n(-c3ccccc3)c2C)s1,.,-3.8%,.,.,.,.
COc1ccc(C2=Nn3c(nnc3-c3ccc(OC)c(OC)c3)SC2)cc1OC,.,.,.,5.2,.,-5.2
COC(=O)Nc1nc2ccc(C(=O)c3cccs3)cc2[nH]1,55.5%,.,26.0%,.,0.0%,.
Cc1cc2c(c(=O)n1Cc1cccnc1)C(c1cccs1)C(C#N)=C(N)O2 (configuration not stated),.,10µM*,?,8.1,13.0%,21.3
N#CCCN1CCN(C(=S)c2ccc(-c3cc(Cl)ccc3Cl)o2)CC1,?,4.3%,5.22µM*,0.6,-29.7%,-2.1
COc1ccc(/C=N/Nc2nc(N)cc(Cl)n2)cc1OC,13.0%,.,?,20.6*,4.4%,45.9
O=C(CCNC(=O)C1CCN(S(=O)(=O)c2ccccc2)CC1)NCCc1cccc(F)c1,1.5%,3.4%,?,-2.8,-5.7%,-6.4
Cc1ccc(C(=O)Nc2ccc(-n3c(C)nc4ccccc4c3=O)cc2)cc1[N+](=O)[O-],.,-3.9%,.,.,.,.
O=c1oc2cc(O[C@@H]3OC[C@@H](O)[C@H](O)[C@H]3O)ccc2c2ccccc12,-3.9%[0.00184 µM],-12.6%,37.5%,-3.0,1.0%,-10.6
O=C(Nc1cccc(F)c1)C1CCCN(C(=O)c2ccc(Cl)cc2)C1 (configuration not stated),?,-2.8%,?,.,.,.
Clc1ccc(CN2C3=NCCCN3c3ccccc32)c(Cl)c1,?,-6.7%,1.04µM*,-2.6,-2.5%,-5.1
SMILES,Pf growth 48h,Sm TGR inh,Pf growth 96h,Cycloheximide cs,NS1 inh,Shiga inhibitor
CCOc1ccc(C2NC(=O)c3sc(=S)n(-c4ccccc4)c3N2)cc1 (configuration not stated),4.15µM*,-31.7%,5.86µM*,-4.8,-5.1%,-3.6
CC(CC(=O)NCCc1ccc(F)cc1)c1ccccc1 (configuration not stated),28.0%,-1.4%,?,25.4*,-7.1%,56.7
COc1ccc(NS(=O)(=O)c2cc(OCC(N)=O)c(C)cc2Cl)cc1,10.4µM*,-2.9%,2.08µM*,-0.1,-5.8%,-4.1
COc1cc(OC)cc(-c2sc3ccc(OC)cc3c2C#CCCO)c1,0.0%,25.1µM*,?,.,.,.
O=[N+]([O-])c1c(NCCO)cc(N2CCC3(CC2)OCCO3)c2nonc12,-9.2%,-3.3%,?,-1.3,4.7%,8.6
O=C(CSc1nc2ccccc2[nH]1)Nc1ccccc1F,.,-11.1%,29.0%,13.3,1.1%,24.9
CCCOc1ccc(/C(O)=C2/C(=O)C(=O)N(CCCn3ccnc3)C2c2cccnc2)cc1 (configuration not stated),-20.7%,?,2.8%,-3.1,-45.5%,-5.0
COc1ccc2cc3cc(C(=O)NCc4ccccn4)oc3nc2c1,6.57µM*,-24.1%,0.0%,11.4,-1.2%,38.3
CCOc1ccc(NC(=S)NCC(c2cccnc2)N2CCOCC2)cc1 (configuration not stated),-52.7%,1.1%,?,-3.0,.,-18.3
COc1ccc(CCC(C)Nc2cccc(F)c2)cc1 (configuration not stated),?,1.8%,?,18.4*,-17.9%,13.2
Cc1ccc(S(=O)(=O)N2CCCC2)cc1C(=O)N1CCC(C)CC1,0.1%,-15.4%,-7.5%,-1.2,-0.9%,0.8
O=S(O)O.O=S(O)O.[Co].[NH2-].[NH2-].[NH2-].[NH2-],.,.,.,.,-1.4%,.
O=C(CCCl)N(Cc1nc2ccccc2c(=O)[nH]1)Cc1cccs1,-17.9%,0.0%,12.0%,1.6,1.2%,3.5
Cc1ncc(C[n+]2csc(C)c2C)c(N)n1,-0.9%,25.1µM*,2.3%,-2.4,-1.9%,8.9
Cc1ccc(C(=O)CCC(=O)Nc2cccc(C)c2)cc1,23.4%,-0.2%,0.0%,-1.0,13.5%,-8.9
O=C(/C=C/c1cccc(Cl)c1)Nc1ncccn1,120.7%,-3.8%,?,15.2,-12.0%,54.6*
Cc1ccc(CN2C3=NCCCN3c3ccccc32)cc1,11.7µM*,9.6%,?,-4.7,-6.3%,-3.8
CC(C)(C)NC(=O)C(c1c[nH]c2ccccc12)N(C(=O)Cn1nnc(-c2ccc(F)cc2)n1)c1cccc(O)c1 (configuration not stated),2.62µM*,-9.7%,?,-1.6,?,-8.7
CCCn1c(SC(C)C(=O)NCC2CCCO2)nc2sc(CC)cc2c1=O (configuration not stated),?,-15.9%,?,-2.7,10.6%,4.3
CC1CC(C)CN(Cc2nc(N)nc(Nc3ccccc3)n2)C1 (configuration not stated),?,20.6%,10.4µM*,2.4,3.2%,14.4
CCN(CC)c1ccc(/C=N/NC(=O)Cc2cccs2)c(O)c1,?,-0.1%,?,32.0*,8.3%,78.4*
CCCCn1c(N)c(N(CCOC)C(=O)c2ccc(C)c(S(=O)(=O)N3CCCCC3)c2)c(=O)[nH]c1=O,47.8%,2.0%,-8.5%,.,.,.
COc1ccc2c(Cl)c(C(=O)NCCc3ccc(S(N)(=O)=O)cc3)sc2c1,-16.9%,5.9%,?,-2.3,5.1%,.
CCN(CC)c1ccc(NC(=O)c2ccco2)c(C)c1,?,-3.7%,17.8%,15.4*,11.5%,28.2
Cc1ccc(C)c(CN2C(=O)CSc3ccc(C(=O)NCc4ccc(F)cc4)cc32)c1,.,2.0%,.,.,.,.

# Bioassay records from PubChem BioAssay.
